The values that follow come from PubChem BioAssay (Tox21).

Inconclusive results are not listed. Values without a mark were called inactive. Calls of active or inactive are those of the source. The call rests on the fitted dose curve.
On the % scale 0 is the no-effect control and ±100 the full control effect; potency means the concentration at half of the fitted maximal effect.

The nature of one assay: qHTS assay for small molecule agonists of the p53 signaling pathway - cell viability (AID 651633). Further: nearly all actives have a fitted effect of over 30% in size.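 On activity change, negative = cytotoxicity: p53RE-bla HCT reporter cells with a stable beta-lactamase p53 reporter.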 As to conditions: p53RE-bla HCT-116 viability, ATP luminescence, 16 h; series mostly up to 83.3 µM; activity change, negative = cytotoxicity: at the top concentration. The method in brief:
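p53RE-bla cells, seeded at 4,000 per well and rested 5 h at 37 C/5% CO2, received compounds in DMSO for 16 h at 37 C. CellTiter-Glo was then added, and luminescence was read after 30 min at room temperature to gauge cytotoxicity.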
Take `CCOc1cc(-c2nccc3cc(OC)c(OC)cc23)cc(OCC)c1OCC`: the “activity change, negative = cytotoxicity” value was -18.6%.
For the compound `C=C1CC[C@H](O)CC1=C/C=C1\CCC[C@]2(C)[C@@H]([C@H](C)CC[C@@H](O)C(C)(C)O)CC[C@@H]12`, the Potency was 21.1 µM (active).
Regarding `CCOC(=O)[C@@H](N)CS`, the “activity change, negative = cytotoxicity” value is 13%.
Regarding `Cn1c(O)c(N=NC(N)=S)c2ccccc21`, the “activity change, negative = cytotoxicity” value is -10.3%.
Take `CC(/C=C/C=C(\C)C(=O)O[C@@H]1O[C@H](CO[C@@H]2O[C@H](CO)[C@@H](O)[C@H](O)[C@H]2O)[C@@H](O)[C@H](O)[C@H]1O)=C\C=C\C=C(C)\C=C\C=C(/C)C(=O)O[C@@H]1O[C@H](CO[C@@H]2O[C@H](CO)[C@@H](O)[C@H](O)[C@H]2O)[C@@H](O)[C@H](O)[C@H]1O`: the “activity change, negative = cytotoxicity” value was 9.15%.

The nature of the next assay: qHTS assay for small molecules that induce genotoxicity in human embryonic kidney cells expressing luciferase-tagged ATAD5 - cell viability (AID 651634). Further: nearly all actives have a fitted effect of over 25% in size. As to conditions: HEK293T ATAD5-luc cells viability, CellTiter-Fluor, 15.5 h; series mostly up to 83.3 µM; activity, negative = cytotoxicity: at the top concentration. A digest of the protocol: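 15.5 hr compound or vehicle exposure of HEK293T cells expressing luciferase-tagged ATAD5 at 37C; live-cell protease activity is read by fluorescence after 30 min of CellTiter-Fluor.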
As to `CCCCCc1ccc(C)cc1O`, the “activity, negative = cytotoxicity” value was -17.4%.
Consider `CCCCCCCN(CC)CCCC(O)c1ccc(NS(C)(=O)=O)cc1` (centres undefined), for which the “activity, negative = cytotoxicity” value was 13.9%.
Take `[O]=[Bi][O]C(=O)[O][Bi]=[O]`: the “activity, negative = cytotoxicity” value was 4.37%.
Same read-out and setting: the figure for `C[C@]12CC[C@@H]3c4ccc(OC(=O)c5ccccc5)cc4CC[C@H]3[C@@H]1CC[C@@H]2O` is -10.1%.
Turning to `CCC(=O)O[C@]1(C(=O)CCl)[C@@H](C)C[C@H]2[C@@H]3C[C@H](F)C4=CC(=O)C=C[C@]4(C)[C@@]3(F)[C@@H](O)C[C@@]21C`, the “activity, negative = cytotoxicity” value is -6.61%.
On to `CO[C@H]1C=CO[C@@]2(C)Oc3c(C)c(O)c4c(O)c(c(/C=N/N5CCN(C6CCCC6)CC5)c(O)c4c3C2=O)NC(=O)/C(C)=C\C=C[C@H](C)[C@H](O)[C@@H](C)[C@@H](O)[C@@H](C)[C@H](OC(C)=O)[C@@H]1C`, for which the Potency is 21.1 µM (active).
In the case of `O=C(CO)[C@@H](O)[C@H](O)[C@@H](O)C(=O)O`, the “activity, negative = cytotoxicity” value is -2.73%.
As for `CN1[C@@H]2CC[C@H]1CC(OC(c1ccccc1)c1ccccc1)C2` (some centres undefined), the Potency result was “inactive”.
Take `c1ccc2c(c1)Sc1ccccc1N2CCN1CCCC1`: the “activity, negative = cytotoxicity” value was -19.4%.
With `CCCCCCCCCCCCCCCC(=O)OC[C@@H](O)[C@H]1OC[C@H](O)[C@H]1O`, the “activity, negative = cytotoxicity” value is 10.1%.
Regarding `NC[C@@H]1O[C@H](O[C@H]2[C@@H](O)[C@H](O[C@@H]3[C@@H](O)[C@H](N)C[C@H](N)[C@H]3O[C@H]3O[C@H](CN)[C@@H](O)[C@H](O)[C@H]3N)O[C@@H]2CO)[C@H](N)[C@@H](O)[C@@H]1O`, the “activity, negative = cytotoxicity” value is 7.43%.
Take `O=C1/C(=C\c2cccs2)CCC/C1=C\c1cccs1`: the “activity, negative = cytotoxicity” value is -5.44%.
In the case of `CN(C)CCOc1ccccc1Cc1ccccc1` (tested in a mixture with another compound), the “activity, negative = cytotoxicity” value was 16.1%.
Consider `Cc1cc(-c2ccc(N=Nc3c(S(=O)(=O)O)cc4cc(S(=O)(=O)O)cc(N)c4c3O)c(C)c2)ccc1N=Nc1c(S(=O)(=O)O)cc2cc(S(=O)(=O)O)cc(N)c2c1O`, for which the Potency is 26.6 µM (active).
With `O=C(O)CO.[NH2-].[NH2-].[Pt+2]`, the “activity, negative = cytotoxicity” value was 14.5%.
The same measure, in the same setting: the figure for `CC(=O)O[C@H]1CC[C@@]2(C)C(=CC[C@@H]3[C@@H]2CC[C@]2(C)C(c4cccnc4)=CC[C@@H]32)C1` is 15.5%; for `CCCCC(=O)N(Cc1ccc(-c2ccccc2-c2nn[nH]n2)cc1)[C@@H](C(=O)O)C(C)C` it is 18.6%.
Consider `CCOc1cc(-c2nccc3cc(OC)c(OC)cc23)cc(OCC)c1OCC`, for which the Potency is 26.6 µM (active).

The next assay in a line: qHTS assay for small molecule disruptors of the mitochondrial membrane potential - cell viability (AID 720634). Further: nearly all actives have a fitted effect of over 20% in size.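 On activity change, negative = cytotoxicity: human HepG2 liver cancer cells.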 The conditions noted are these: HepG2 viability, ATP luminescence (CellTiter-Glo), 1 h; series mostly up to 83.2 µM; activity change, negative = cytotoxicity: at the top concentration. A digest of the protocol:
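In this qHTS format, HepG2 cells plated overnight were pinned with compound, incubated 1 hr, and assayed for ATP luminescence with CellTiter-Glo after m-MPI dye addition.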
With `CNC(=O)c1c(I)c(C(=O)NCC(=O)Nc2c(I)c(C(=O)O)c(I)c(C(=O)NCCO)c2I)c(I)c(N(C)C(C)=O)c1I`, the “activity change, negative = cytotoxicity” value was -1.58%.
As for `N#CC(c1ccc(Cl)cc1)c1c(Cl)cc(-n2ncc(=O)[nH]c2=O)cc1Cl` (centres undefined), the “activity change, negative = cytotoxicity” value was -14.8%.
As to `CN[C@H]1CCc2cc(OC)c(OC)c(OC)c2-c2ccc(OC)c(=O)cc21`, the “activity change, negative = cytotoxicity” value was 5.21%.
`COC(=O)C1=C(C#N)NC(C)=C(C(=O)OC(C)C)C1c1cccc([N+](=O)[O-])c1` (centres undefined): the Potency was 11.9 µM (active).
As for `C[C@]12C=CC(=O)N[C@@H]1CC[C@@H]1[C@@H]2CC[C@]2(C)[C@@H](C(=O)Nc3cc(C(F)(F)F)ccc3C(F)(F)F)CC[C@@H]12`, the “activity change, negative = cytotoxicity” value is -8.72%.
Turning to `CC(=O)Nc1ccc(OC(=O)c2ccccc2O)cc1`, the “activity change, negative = cytotoxicity” value was -15.9%.
With `NC(=O)Oc1ccc(Cc2ccccc2)cc1`, the “activity change, negative = cytotoxicity” value is -16.5%.
As for `Clc1cc(Cl)c(OCC#CI)cc1Cl`, the Potency is 9.44 µM (active).
As for `CC1=C(C(=O)OCCN(Cc2ccccc2)c2ccccc2)C(c2cccc([N+](=O)[O-])c2)C(P2(=O)OCC(C)(C)CO2)=C(C)N1` (centres undefined), the “activity change, negative = cytotoxicity” value is -8.03%.
As for `CCC(C)(C)OC(=O)N[C@@H](Cc1c[nH]c2ccccc12)C(=O)N[C@@H](CCSC)C(=O)N[C@@H](CC(=O)O)C(=O)N[C@@H](Cc1ccccc1)C(N)=O`, the “activity change, negative = cytotoxicity” value is -4.15%.
As for `C=C[C@]1(C)C[C@@H](OC(=O)CSC(C)(C)CNC(=O)[C@H](N)C(C)C)[C@]2(C)[C@H](C)CC[C@]3(CCC(=O)[C@H]32)[C@@H](C)[C@@H]1O`, the “activity change, negative = cytotoxicity” value was 11.4%.
As to `C=C1C(=C/C=C2\CCC[C@]3(C)[C@@H]([C@H](C)CCCC(C)(C)O)CC[C@@H]23)C[C@@H](O)C[C@@H]1O`, the “activity change, negative = cytotoxicity” value is -5.65%.
As for `O=C(Nc1ccc(Br)cc1)c1cc(Br)c(Br)s1`, the Potency was 3.35 µM (active).
As for `CCCOc1ccc2nc(NC(=O)OC)sc2c1`, the “activity change, negative = cytotoxicity” value is 12.3%.
For the compound `C[N+]1(C)[C@@H]2CC(OC(=O)C(O)(c3cccs3)c3cccs3)C[C@H]1[C@@H]1O[C@@H]12` (some centres undefined), the “activity change, negative = cytotoxicity” value was 7.01%.
For `CCC(=O)OCC(=O)[C@@]1(OC(=O)CC)[C@@H](C)C[C@H]2[C@@H]3CCC4=CC(=O)C=C[C@]4(C)[C@@]3(Cl)[C@@H](O)C[C@@]21C`, the “activity change, negative = cytotoxicity” value is -13.9%.
As for `O=C(OCc1ccccc1)c1cccnc1`, the “activity change, negative = cytotoxicity” value was -8.02%.
For `C=C1CC[C@H](O)CC1=C/C=C1\CCC[C@]2(C)[C@@H]([C@H](C)CC[C@@H](O)C(C)(C)O)CC[C@@H]12`, the “activity change, negative = cytotoxicity” value is -19.9%.
Turning to `CCOC(=O)[C@@H](N)CS`, the “activity change, negative = cytotoxicity” value was -16.8%.
For the compound `Cn1c(O)c(N=NC(N)=S)c2ccccc21`, the “activity change, negative = cytotoxicity” value was -11.5%.
Still for that read-out and setting: for `CC(/C=C/C=C(\C)C(=O)O[C@@H]1O[C@H](CO[C@@H]2O[C@H](CO)[C@@H](O)[C@H](O)[C@H]2O)[C@@H](O)[C@H](O)[C@H]1O)=C\C=C\C=C(C)\C=C\C=C(/C)C(=O)O[C@@H]1O[C@H](CO[C@@H]2O[C@H](CO)[C@@H](O)[C@H](O)[C@H]2O)[C@@H](O)[C@H](O)[C@H]1O` the value was -6.96%.
